For one sequence, binding signal results are on record in publication PMC7862700, “An all-to-all approach to the identification of sequence-specific readers for epigenetic DNA modifications on cytosine”.

Holding throughout (assay): DAPPL (digital affinity profiling via proximity ligation, sequencing); 10 mM Tris-HCl pH 7.5, 50 mM NaCl, 1 mM DTT, 4% glycerol, room temperature, 30 min; GST-TFs on glutathione beads, 16-mer random dsDNA library, 0.1% formaldehyde crosslink after washing; high values mean tight binding
The target of one experiment is T1, FLI1 (Homo sapiens, UniProt Q01543 1-452).
T1 sequence: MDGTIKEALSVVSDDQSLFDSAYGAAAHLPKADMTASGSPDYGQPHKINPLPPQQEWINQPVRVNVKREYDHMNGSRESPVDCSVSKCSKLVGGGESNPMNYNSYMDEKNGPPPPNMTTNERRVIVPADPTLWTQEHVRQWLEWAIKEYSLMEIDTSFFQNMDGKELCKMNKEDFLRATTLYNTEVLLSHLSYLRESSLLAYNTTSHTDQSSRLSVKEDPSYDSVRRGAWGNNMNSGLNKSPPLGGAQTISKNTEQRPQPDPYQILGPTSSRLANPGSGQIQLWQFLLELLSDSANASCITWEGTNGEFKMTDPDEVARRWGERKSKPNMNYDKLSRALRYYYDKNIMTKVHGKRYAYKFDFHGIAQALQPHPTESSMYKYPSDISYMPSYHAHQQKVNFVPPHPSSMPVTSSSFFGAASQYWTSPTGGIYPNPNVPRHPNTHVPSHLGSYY
The conditions noted are these: protein: recombinant; tags: N-terminal GST; dsDNA, one strand shown. A digest of the protocol:
(§1)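 In yeast, human transcription factors were expressed with a GST fusion, then pulled down on glutathione beads and given DNA barcodes. Pooled with a tag-only sample, they were exposed to 200 nmole of a 16-mer random double-stranded DNA library (Tris/NaCl/DTT/glycerol buffer, room temperature, 30 min), washed, crosslinked with 0.1% formaldehyde, proximity-ligated using BsaI/T4 ligase for 1 h at 37 °C, PCR-amplified and read on an Illumina NextSeq500. Each hexamer's frequency of reads for a factor, divided by the matching frequency for the tag-only sample, gives the binding signal.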

For a further experiment, the target named is T2, ELK1 (Homo sapiens, UniProt P19419 1-428).
T2 sequence: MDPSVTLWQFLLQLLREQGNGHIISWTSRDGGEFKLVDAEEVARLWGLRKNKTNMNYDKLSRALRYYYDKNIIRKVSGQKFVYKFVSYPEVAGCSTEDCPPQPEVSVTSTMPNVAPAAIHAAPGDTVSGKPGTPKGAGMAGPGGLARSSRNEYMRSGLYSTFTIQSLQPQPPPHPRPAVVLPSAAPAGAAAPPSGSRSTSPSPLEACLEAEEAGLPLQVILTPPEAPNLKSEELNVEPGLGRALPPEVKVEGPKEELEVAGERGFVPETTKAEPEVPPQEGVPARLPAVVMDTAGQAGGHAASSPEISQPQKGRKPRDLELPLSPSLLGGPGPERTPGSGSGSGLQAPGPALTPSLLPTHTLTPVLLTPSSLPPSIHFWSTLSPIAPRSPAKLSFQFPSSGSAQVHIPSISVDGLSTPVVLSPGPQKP
The conditions noted are these: protein: recombinant; tags: N-terminal GST; dsDNA, one strand shown. A digest of the protocol: as §1

The next experiment addresses T3, GABPA (Homo sapiens, UniProt Q06546 1-454).
T3 sequence: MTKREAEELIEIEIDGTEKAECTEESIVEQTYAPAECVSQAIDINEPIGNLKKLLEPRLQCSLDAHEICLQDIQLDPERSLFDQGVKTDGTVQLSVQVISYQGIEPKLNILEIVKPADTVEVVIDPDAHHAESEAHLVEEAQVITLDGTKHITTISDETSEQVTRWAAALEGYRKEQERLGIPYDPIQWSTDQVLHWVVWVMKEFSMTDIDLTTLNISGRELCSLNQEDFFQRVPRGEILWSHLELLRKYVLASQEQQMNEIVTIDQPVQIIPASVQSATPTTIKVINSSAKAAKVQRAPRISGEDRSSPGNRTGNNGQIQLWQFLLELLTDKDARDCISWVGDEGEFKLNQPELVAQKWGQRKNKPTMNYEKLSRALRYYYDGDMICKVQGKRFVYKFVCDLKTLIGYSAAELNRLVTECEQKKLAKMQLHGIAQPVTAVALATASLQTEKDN
The conditions noted are these: protein: recombinant; tags: N-terminal GST; dsDNA, one strand shown. An outline of the steps: as §1

A further experiment has as its target T4, ERG (Homo sapiens, UniProt P11308 1-479).
T4 sequence: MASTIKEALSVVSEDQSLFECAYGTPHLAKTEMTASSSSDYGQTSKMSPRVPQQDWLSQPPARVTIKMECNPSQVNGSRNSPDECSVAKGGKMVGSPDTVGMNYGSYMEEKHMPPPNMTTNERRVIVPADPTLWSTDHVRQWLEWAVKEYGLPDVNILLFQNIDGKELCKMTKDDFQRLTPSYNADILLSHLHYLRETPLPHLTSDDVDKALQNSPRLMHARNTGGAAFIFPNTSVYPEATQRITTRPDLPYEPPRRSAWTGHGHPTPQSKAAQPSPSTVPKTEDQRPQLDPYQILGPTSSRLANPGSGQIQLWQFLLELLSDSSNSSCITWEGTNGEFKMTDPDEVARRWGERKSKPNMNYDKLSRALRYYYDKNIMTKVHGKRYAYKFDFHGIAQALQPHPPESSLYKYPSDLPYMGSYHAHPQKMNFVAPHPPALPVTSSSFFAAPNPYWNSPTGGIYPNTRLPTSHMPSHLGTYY
The conditions noted are these: protein: recombinant; tags: N-terminal GST; dsDNA, one strand shown. A digest of the protocol: as §1

A further experiment concerns the target ELF1 (Homo sapiens, UniProt P32519 1-619). Particulars: protein: recombinant; tags: N-terminal GST; dsDNA, one strand shown. An outline of the steps: as §1
The next experiment concerns the target T5, EHF (Homo sapiens, UniProt Q9NZC4 1-300).
T5 sequence: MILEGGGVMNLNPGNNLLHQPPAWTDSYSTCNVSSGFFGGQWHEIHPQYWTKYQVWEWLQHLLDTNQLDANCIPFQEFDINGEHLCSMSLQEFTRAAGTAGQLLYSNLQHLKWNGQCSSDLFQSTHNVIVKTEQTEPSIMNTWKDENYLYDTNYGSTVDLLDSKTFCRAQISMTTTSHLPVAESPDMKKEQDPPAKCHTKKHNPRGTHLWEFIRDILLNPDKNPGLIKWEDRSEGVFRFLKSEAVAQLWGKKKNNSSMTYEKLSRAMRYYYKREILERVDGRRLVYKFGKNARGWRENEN
The conditions noted are these: protein: recombinant; tags: N-terminal GST; dsDNA, one strand shown. An outline of the steps:
as §1

The target in the next experiment is SPI1 (Homo sapiens, UniProt P17947 1-270). Particulars: protein: recombinant; tags: N-terminal GST; dsDNA, one strand shown. A digest of the protocol: as §1
A further experiment has as its target SPIB (Homo sapiens, UniProt Q01892 1-262). Particulars: protein: recombinant; tags: N-terminal GST; dsDNA, one strand shown. A digest of the protocol:
as §1

In another experiment the target is T6, ELK3 (Homo sapiens, UniProt P41970 1-407).
T6 sequence: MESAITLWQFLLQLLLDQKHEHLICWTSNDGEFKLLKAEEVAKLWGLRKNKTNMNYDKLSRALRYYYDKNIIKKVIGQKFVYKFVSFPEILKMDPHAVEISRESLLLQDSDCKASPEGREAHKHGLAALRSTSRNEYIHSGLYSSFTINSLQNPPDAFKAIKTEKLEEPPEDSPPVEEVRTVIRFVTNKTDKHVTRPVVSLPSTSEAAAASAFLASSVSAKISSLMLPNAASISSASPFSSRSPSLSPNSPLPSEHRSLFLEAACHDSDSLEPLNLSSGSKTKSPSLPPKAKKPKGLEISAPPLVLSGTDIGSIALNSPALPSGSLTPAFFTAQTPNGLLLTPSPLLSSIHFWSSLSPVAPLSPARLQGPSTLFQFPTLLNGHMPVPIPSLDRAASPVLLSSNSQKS
The conditions noted are these: protein: recombinant; tags: N-terminal GST; dsDNA, one strand shown. An outline of the steps:
as §1

Another experiment has as its target T7, FEV (Homo sapiens, UniProt Q99581 1-238).
T7 sequence: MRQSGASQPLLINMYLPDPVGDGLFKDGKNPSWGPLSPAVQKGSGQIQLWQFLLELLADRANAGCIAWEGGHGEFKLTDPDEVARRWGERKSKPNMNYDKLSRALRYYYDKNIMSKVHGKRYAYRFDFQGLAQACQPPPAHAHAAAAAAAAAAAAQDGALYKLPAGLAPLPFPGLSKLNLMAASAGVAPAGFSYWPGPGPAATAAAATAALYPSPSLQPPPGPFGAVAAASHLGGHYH
Particulars: protein: recombinant; tags: N-terminal GST; dsDNA, one strand shown. An outline of the steps: as §1

For the next experiment, the target named is ETV5 (Homo sapiens, UniProt P41161 1-510). The conditions noted are these: protein: recombinant; tags: N-terminal GST; dsDNA, one strand shown. A digest of the protocol:
as §1

In another experiment the target is HSF1 (Homo sapiens, UniProt Q00613 1-529). The conditions noted are these: protein: recombinant; tags: N-terminal GST; chain copies: 3; dsDNA, one strand shown. A digest of the protocol:
as §1

The target in the next experiment is T8, SPIC (Homo sapiens, UniProt Q8N5J4 1-248).
T8 sequence: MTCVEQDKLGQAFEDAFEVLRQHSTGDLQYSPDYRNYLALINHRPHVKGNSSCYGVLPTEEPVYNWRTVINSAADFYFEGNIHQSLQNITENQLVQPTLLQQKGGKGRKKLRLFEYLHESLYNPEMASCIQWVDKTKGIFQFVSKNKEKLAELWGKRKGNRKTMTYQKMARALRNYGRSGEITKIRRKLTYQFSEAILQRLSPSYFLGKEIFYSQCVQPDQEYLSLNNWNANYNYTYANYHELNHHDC
The conditions noted are these: protein: recombinant; tags: N-terminal GST; dsDNA, one strand shown. A digest of the protocol:
as §1

In another experiment the target is ELF4 (Homo sapiens, UniProt Q99607 1-663). Particulars: protein: recombinant; tags: N-terminal GST; dsDNA, one strand shown. An outline of the steps: as §1
ELF4, sequence (Q99607 whole entry): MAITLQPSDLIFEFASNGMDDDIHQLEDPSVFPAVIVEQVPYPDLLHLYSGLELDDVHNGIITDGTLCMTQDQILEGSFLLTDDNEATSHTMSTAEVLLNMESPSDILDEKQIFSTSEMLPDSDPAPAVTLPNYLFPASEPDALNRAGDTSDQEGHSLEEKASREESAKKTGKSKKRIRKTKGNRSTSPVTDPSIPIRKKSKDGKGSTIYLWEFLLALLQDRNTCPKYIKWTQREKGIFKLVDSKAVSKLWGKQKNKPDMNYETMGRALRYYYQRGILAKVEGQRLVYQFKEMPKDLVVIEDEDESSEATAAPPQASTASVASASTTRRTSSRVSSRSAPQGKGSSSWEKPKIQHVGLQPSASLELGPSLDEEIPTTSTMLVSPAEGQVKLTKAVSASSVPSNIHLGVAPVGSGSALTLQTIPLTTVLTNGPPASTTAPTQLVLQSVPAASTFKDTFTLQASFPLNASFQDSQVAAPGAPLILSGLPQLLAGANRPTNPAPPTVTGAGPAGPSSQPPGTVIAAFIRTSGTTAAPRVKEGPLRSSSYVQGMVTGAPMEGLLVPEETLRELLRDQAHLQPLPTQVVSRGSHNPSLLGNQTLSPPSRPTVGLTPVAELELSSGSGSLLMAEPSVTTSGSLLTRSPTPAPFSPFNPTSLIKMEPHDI
The target of a further experiment is T9, ELK4 (Homo sapiens, UniProt P28324-2 1-405).
T9 sequence: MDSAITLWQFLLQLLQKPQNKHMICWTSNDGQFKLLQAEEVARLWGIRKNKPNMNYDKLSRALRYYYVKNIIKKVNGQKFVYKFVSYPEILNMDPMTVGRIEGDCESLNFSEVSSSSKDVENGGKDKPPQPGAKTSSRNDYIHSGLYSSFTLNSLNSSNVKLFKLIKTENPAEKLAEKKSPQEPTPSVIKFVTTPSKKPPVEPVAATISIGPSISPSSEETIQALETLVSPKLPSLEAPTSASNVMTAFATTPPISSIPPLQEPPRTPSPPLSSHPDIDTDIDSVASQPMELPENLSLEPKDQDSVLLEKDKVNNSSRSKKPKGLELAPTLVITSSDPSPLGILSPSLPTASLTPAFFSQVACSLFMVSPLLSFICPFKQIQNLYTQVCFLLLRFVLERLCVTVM
The conditions noted are these: protein: recombinant; tags: N-terminal GST; dsDNA, one strand shown. A digest of the protocol: as §1

For the next experiment, the target named is T10, ETV2 (Homo sapiens, UniProt O00321 1-342).
T10 sequence: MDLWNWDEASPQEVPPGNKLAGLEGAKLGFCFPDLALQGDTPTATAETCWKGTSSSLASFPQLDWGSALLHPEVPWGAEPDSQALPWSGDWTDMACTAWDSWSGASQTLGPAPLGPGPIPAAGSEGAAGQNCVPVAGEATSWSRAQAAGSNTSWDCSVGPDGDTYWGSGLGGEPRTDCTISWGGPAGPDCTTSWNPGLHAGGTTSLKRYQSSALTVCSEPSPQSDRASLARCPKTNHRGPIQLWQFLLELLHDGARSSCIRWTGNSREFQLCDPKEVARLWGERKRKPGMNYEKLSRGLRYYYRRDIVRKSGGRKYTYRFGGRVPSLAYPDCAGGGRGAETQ
Particulars: protein: recombinant; tags: N-terminal GST; dsDNA, one strand shown. An outline of the steps:
as §1

For a further experiment, the target named is T11, ELF3 (Homo sapiens, UniProt P78545 1-371).
T11 sequence: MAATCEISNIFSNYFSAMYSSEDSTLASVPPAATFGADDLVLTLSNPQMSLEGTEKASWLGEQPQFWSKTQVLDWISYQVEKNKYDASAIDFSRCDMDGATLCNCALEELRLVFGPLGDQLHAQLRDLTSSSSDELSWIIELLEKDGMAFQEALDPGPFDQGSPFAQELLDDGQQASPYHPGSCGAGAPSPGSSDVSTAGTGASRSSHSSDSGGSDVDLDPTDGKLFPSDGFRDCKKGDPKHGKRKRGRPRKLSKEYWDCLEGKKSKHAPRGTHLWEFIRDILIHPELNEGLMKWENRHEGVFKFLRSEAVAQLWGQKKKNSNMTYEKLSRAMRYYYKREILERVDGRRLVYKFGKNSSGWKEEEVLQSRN
Particulars: protein: recombinant; tags: N-terminal GST; dsDNA, one strand shown. A digest of the protocol:
as §1

For the next experiment, the target named is CRX (Homo sapiens, UniProt O43186 1-299). Particulars: protein: recombinant; tags: N-terminal GST; dsDNA, one strand shown. A digest of the protocol: as §1
CRX, sequence (O43186 whole entry): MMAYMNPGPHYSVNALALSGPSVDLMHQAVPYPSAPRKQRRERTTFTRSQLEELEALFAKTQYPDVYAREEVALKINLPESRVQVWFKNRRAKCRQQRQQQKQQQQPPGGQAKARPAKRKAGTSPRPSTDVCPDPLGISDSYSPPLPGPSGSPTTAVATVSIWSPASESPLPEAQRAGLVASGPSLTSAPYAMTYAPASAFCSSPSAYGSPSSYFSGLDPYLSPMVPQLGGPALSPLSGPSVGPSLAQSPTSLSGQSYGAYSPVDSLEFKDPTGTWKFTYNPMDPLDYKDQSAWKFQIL
For the next experiment, the target named is ETV1 (Homo sapiens, UniProt P50549 1-477). The conditions noted are these: protein: recombinant; tags: N-terminal GST; dsDNA, one strand shown. An outline of the steps:
as §1

ETV1, sequence (P50549 whole entry): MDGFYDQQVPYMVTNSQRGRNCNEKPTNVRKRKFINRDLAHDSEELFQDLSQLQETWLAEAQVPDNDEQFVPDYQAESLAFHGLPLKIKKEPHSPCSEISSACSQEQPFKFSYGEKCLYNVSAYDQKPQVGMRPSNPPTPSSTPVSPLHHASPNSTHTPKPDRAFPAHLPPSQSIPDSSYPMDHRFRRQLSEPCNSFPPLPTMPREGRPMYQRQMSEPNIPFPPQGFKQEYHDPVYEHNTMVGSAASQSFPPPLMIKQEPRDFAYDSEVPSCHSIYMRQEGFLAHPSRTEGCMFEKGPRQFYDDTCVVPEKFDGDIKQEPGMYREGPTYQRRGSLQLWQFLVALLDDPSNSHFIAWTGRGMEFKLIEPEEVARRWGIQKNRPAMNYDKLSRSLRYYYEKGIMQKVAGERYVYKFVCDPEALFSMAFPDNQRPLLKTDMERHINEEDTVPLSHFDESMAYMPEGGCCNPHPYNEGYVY
SPIB, sequence (Q01892 whole entry): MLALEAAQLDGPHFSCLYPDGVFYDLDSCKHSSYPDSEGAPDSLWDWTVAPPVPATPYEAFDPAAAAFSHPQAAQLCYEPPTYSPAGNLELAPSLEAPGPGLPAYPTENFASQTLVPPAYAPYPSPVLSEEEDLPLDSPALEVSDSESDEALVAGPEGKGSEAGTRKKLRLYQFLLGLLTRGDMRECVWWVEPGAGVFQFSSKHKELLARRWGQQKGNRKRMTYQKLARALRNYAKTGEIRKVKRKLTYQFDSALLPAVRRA
ELF1, sequence (P32519 whole entry): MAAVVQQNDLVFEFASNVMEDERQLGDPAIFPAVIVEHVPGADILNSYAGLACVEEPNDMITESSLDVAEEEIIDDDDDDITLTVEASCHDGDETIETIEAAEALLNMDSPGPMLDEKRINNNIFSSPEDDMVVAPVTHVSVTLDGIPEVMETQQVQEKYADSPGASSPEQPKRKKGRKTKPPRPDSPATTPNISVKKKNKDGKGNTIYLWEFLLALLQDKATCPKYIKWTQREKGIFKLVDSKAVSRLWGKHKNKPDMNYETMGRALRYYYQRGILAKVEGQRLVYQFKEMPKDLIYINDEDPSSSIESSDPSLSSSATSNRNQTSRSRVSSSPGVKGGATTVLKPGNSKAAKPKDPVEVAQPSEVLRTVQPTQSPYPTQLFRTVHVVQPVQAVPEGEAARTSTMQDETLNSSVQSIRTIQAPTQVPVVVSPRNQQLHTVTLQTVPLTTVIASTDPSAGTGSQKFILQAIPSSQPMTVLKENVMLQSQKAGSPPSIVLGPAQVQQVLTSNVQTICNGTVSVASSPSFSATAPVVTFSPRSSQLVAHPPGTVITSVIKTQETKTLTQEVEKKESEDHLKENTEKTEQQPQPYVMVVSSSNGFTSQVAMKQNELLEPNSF
HSF1, sequence (Q00613 whole entry): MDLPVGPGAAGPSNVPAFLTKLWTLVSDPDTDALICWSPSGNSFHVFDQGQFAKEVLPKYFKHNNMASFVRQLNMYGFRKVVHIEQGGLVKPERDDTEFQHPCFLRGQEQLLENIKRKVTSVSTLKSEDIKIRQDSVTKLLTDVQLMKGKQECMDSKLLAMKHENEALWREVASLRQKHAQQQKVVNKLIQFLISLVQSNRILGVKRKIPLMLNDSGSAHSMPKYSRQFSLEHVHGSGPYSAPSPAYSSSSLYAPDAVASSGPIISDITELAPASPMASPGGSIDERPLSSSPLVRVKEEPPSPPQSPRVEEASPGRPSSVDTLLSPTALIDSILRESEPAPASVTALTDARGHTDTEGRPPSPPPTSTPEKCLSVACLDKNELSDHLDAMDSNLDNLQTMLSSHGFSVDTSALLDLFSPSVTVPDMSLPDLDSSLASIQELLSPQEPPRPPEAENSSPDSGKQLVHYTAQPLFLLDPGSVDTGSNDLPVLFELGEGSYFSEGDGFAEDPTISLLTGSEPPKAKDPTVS
ETV5, sequence (P41161 whole entry): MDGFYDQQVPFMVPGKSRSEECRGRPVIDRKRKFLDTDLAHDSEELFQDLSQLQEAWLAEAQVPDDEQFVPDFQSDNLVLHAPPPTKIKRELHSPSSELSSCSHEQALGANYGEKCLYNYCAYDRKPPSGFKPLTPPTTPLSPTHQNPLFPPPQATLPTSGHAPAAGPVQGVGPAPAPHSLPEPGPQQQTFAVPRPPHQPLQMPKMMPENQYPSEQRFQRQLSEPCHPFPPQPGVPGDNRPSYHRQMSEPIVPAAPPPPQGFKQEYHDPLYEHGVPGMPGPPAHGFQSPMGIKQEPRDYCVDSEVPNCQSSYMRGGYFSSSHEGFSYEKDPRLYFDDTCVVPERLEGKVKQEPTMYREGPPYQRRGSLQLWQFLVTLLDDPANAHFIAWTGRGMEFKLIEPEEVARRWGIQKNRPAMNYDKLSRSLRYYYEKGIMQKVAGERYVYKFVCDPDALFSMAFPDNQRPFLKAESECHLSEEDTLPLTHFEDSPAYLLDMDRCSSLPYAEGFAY

In the case of TCCCCA, the binding signal with FLI1 is 1.38 fold enrichment (6-mer frequency, TF over GST control); with ELK1, 1.29 fold enrichment (6-mer frequency, TF over GST control); in the experiment with GABPA, 1.21 fold enrichment (6-mer frequency, TF over GST control); with ERG it was 1.42 fold enrichment (6-mer frequency, TF over GST control); with ELF1 it was 1.39 fold enrichment (6-mer frequency, TF over GST control); in the experiment with EHF, 1.45 fold enrichment (6-mer frequency, TF over GST control). For the same sequence, the binding signal is 1.63 fold enrichment (6-mer frequency, TF over GST control) with SPI1; 1.16 fold enrichment (6-mer frequency, TF over GST control) with SPIB; 1.34 fold enrichment (6-mer frequency, TF over GST control) with ELK3; 1.33 fold enrichment (6-mer frequency, TF over GST control) in the experiment with FEV; 1.41 fold enrichment (6-mer frequency, TF over GST control) with ETV5; 1.3 fold enrichment (6-mer frequency, TF over GST control) in the experiment with HSF1. The binding signal with SPIC is 1.56 fold enrichment (6-mer frequency, TF over GST control); in the experiment with ELF4, 1.39 fold enrichment (6-mer frequency, TF over GST control); with ELK4, 1.58 fold enrichment (6-mer frequency, TF over GST control); in the experiment with ETV2, 1.51 fold enrichment (6-mer frequency, TF over GST control); with ELF3, 1.54 fold enrichment (6-mer frequency, TF over GST control); in the experiment with CRX it was 1.43 fold enrichment (6-mer frequency, TF over GST control). Further, the binding signal with ETV1 is 1.49 fold enrichment (6-mer frequency, TF over GST control).
